Results on six compounds are retold here after PubChem BioAssay AID686948 (National Center for Advancing Translational Sciences (NCATS), 2013).

Active and inactive are the calls of the source. Calls follow the shape of the dose curve; as a rule, active = well fitted inhibition curve with a large enough effect; inactive = flat fitted curve, though single readings scatter.

Sequence of Tyrosine-protein kinase Yes (Homo sapiens) (P07947 whole entry, looked up): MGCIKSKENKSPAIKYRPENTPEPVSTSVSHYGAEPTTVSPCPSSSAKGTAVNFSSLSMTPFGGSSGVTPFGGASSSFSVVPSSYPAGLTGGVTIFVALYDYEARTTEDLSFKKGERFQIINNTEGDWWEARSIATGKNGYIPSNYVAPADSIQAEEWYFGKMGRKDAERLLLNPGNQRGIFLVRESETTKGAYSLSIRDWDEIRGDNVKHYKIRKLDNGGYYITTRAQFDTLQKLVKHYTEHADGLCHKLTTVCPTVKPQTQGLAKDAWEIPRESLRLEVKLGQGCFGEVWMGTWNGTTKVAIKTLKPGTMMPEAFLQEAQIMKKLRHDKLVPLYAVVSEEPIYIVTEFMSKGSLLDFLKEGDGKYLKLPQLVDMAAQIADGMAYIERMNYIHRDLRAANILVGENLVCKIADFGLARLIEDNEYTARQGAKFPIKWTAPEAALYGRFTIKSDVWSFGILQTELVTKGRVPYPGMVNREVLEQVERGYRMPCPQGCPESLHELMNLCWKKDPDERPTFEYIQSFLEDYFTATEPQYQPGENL

The target of this test is Tyrosine-protein kinase Yes (Homo sapiens) (UniProt P07947). Briefly: qHTS for small molecule inhibitors of Yes1 kinase: Confirmatory screen on the cherrypicks. The settings on record: Recombinant Yes1, ADP-Glo luminescence, poly(E4Y) substrate. From the text:
The Src family of non-receptor protein tyrosine kinases contains nine members, including Yes1, Src, Fyn, Lyn, and […]. These kinases have important roles in a variety of cellular functions, such as cell proliferation, survival, and differentiation. Src, the most well characterized member of this family, has been previously identified as a proto-oncogene. […] In melanoma, it has been shown that Yes1, and not other family members, such as Src, is functionally involved in the malignant phenotype. Additionally, a recent study examining the downregulation of Yes1 by shRNA found significant effects on cell survival/growth for basal-like and Her2-positive breast cancers. Despite the potential for Yes1 to be a target for the above-described cancers, there are very few reports on the identification of potent and selective inhibitors of Yes1 kinase. Antagonists of Yes1 would further elucidate Yes1 biology and help to confirm whether Yes1 is a viable target for therapeutic intervention in a variety of cancers. A compound that inhibits Yes1 could be important for the treatment of various cancers in which Yes1 is highly expressed and can also be used as a tool compound to help further elucidate Yes1 biology. To that end, we have developed a sensitive HTS biochemical assay for Yes1 activity. This assay was screened against several small compound libraries to look for modulators of activity. Inhibition is the desired output for this assay. NIH Molecular Libraries Probe Production Centers Network [MLPCN] NIH Chemical Genomics Center [NCGC] MLPCN Grant: MH084681
Two microliter of Yes1 enzyme (columns 1-2, 5-48; Millipore, Billerica, MA) are dispensed into Greiner, white solid-bottom 1536-well assay plates; columns 3 and 4 receive buffer without Yes1 as a control for maximum inhibition. Compounds (23 nL) are then transferred via Kalypsys pin tool equipped with 1536-pin array (10 nL slotted pins, V&P Scientific, San Diego, CA). The library compounds are in columns 5-48 and columns 1-4 serve as controls with DMSO in columns 1, 3 and 4 and 10 mM 1:3 fold serial of dasatinib in column 2. Following addition of compound and a 20 minute incubation, 1 uL of substrate (ATP and poly-E4Y from Sigma-Aldrich, St. Louis, MO) is added, and the biochemical reaction is allowed to progress for 60 minutes at room temperature. The production of ADP is then quantified by the ADP-Glo Kit (Promega, Madison, WI). First, 2 uL of the first kit reagent is added, and the reaction is incubated for 45 minutes; then, 4 uL of the second kit reagent are added and the reaction is incubated for 30 minutes at which time the luminescence is read on a Viewlux plate reader (Perkin-Elmer, Waltham, MA). The final concentration of reagents in the reaction are 4 nM Yes1, 0.1 mM ATP, 100 uM EGTA, 10 mM MgCl2, 0.3 mg/mL poly(E4Y), 50 mM Tris pH 7.5, 1 mM DTT, 150 mM NaCl, 0.01% Brij-35, and 5% glycerol. Data are normalized to DMSO-treated control columns with (maximum signal) and without (minimum signal) enzyme.
Background: In qHTS, concentration-response curves come from the screen itself.
With `Cc1ccc(C(=O)Nc2cccc(C(F)(F)F)c2)cc1-c1ccc2nc(NCCN3CCOCC3)ncc2c1`, the Potency is 0.7 nM (active). With `NC(=O)Nc1cc(-c2ccc(CN3CCOCC3)c(F)c2)sc1C(=O)N[C@H]1CCCNC1` the figure was 1.7 nM (active).

`CC(NCc1ccc2c(c1)nc(NC(=O)c1ccc(-c3cn[nH]c3)s1)n2CC(C)(C)O)C(C)(C)C` (stereo unspecified): the Potency was 1.7 nM (active). As to `CN1CCC(CNc2ccc3ncc(-c4cccc(OC(F)(F)F)c4)n3n2)CC1`, the Potency was 2770 nM (active).

As for `CCN(CC)CCOc1ccc(Nc2ncc3cc(-c4c(Cl)cccc4Cl)c(=O)n(C)c3n2)cc1`, the Potency is 0.4 nM (active). With `CC(C)Oc1cc(Nc2nc(N[C@@H](C)c3ccc(F)cn3)ncc2Cl)[nH]n1` the figure was 39.1 nM (active).
